For 40 molecules, Potency and activity change results are on record in PubChem BioAssay (Tox21).

The structures appear in SMILES notation. Inconclusive results are not listed. A call without a number means that no potency is given here. Unmarked numbers belong to inactive results. The source made the active and inactive calls. Calls come from the whole dose curve; as a rule, active = well fitted activation curve with a large enough effect in the repeat runs; inconclusive = weak or mixed curves; inactive = flat fitted curve, though single readings scatter.
Potency is the fitted concentration of half-maximal effect.

This test can be described thus: A CellTox Green Cytotoxicity Assay to monitor cytotoxicity in HEK293 cells - 24 hour (AID 1224875). Note: nearly all actives have a fitted effect of over 45% in size. Particulars: CellTox Green fluorescence; series mostly up to 76.8 µM. From the text: National Center for Advancing Translational Sciences [NCATS]
NIH Chemical Genomics Center [NCGC]
U.S. Environmental Protection Agency [EPA]
National Institutes of Environmental Health Sciences [NIEHS]
National Toxicology Program [NTP]
Cell-based models are critical for drug discovery. Determining the natural cytotoxic effects resulting from test compounds is an essential research activity. A CellTox Green Cytotoxicity Assay to monitor cytotoxicity in real time of continues cell culture during 40 hours of the compound treatment was used to screen Tox21 10K library compounds in Hek293 cells. CellTox Green Cytotoxicity Assay is a nonlytic, homogeneous, biofluorescent method to measure cytotoxicity in cell culture after experimental manipulation. The assay system uses a proprietary asymmetric cyanine dye that is excluded from viable cells but preferentially stains the dead cell's DNA. […] Viable cells produce no appreciable increases in fluorescence. Therefore, the fluorescence signal produced by the binding interaction with dead cell DNA is proportional to cytotoxicity.
The mixture of Hek293 cell suspension and reagents were dispensed at 600cells/6 ul/well in 1536-well tissue culture treated black solid bottom plates using a Multidrop dispenser. After the assay plates were incubated at a 37 C/5% CO2 incubator for 5 hours, 23 nL of compounds dissolved in DMSO, positive and negative controls was transferred to the assay plate by a pintool work station. The plates were incubated at 37 C for 40 hours. The fluorescence intensity were measured at 0h, 8h, 16h, 24h, 32h and 40h time points using ViewLux plate reader during compound treatment.
With `Cc1cc(C)cc([N+](=O)[O-])c1`, the Potency result is “inactive”. In the case of `CCC1Nc2cc(Cl)c(S(N)(=O)=O)cc2S(=O)(=O)N1` (stereo not given), the Potency result was “inactive”. The same measure, in the same setting: under `CC(C)COC(=O)/C=C/c1ccccc1` stands “inactive”.

For the molecule `FC(F)(F)c1ccc(Cl)cc1Cl`, the Potency entry is “inactive”. Same read-out and setting: under `C1=CCC(c2ccccc2)CC1` (stereo not given) stands “inactive”. As to `COc1cccc2sc(N)nc12`, the Potency entry is “inactive”. For the molecule `CO[Si](CCCS)(OC)OC`, the Potency result is “inactive”.

On to `CCCCC(CC)C(=O)OC(C)C` (stereo not given), for which the Potency entry was “inactive”.

`CCCCCCCCCCC`: the Potency entry was “inactive”.

For `CC1=NN(c2ccc(S(=O)(=O)O)cc2)C(=O)C1N=Nc1ccccc1` (stereo not given), the Potency entry is “inactive”. Still for that read-out and setting: to `O=C(O)/C=C/c1ccccc1` belongs “inactive”; to `NC(Cc1c[nH]c2ccccc12)C(=O)O` (stereo not given), “inactive”.

In the case of `CC(=O)OCCCc1ccccc1`, the Potency result was “inactive”.

As to `CCCCCCCCCOCC1CO1` (stereo not given), the Potency result is “inactive”. The same measure, in the same setting: to `C=CCOC(=O)c1ccc(C(=O)OCC=C)c(C(=O)OCC=C)c1` belongs “inactive”; to `O=C(/C=C/c1ccccc1)NCCO`, 6.01 µM (active); to `NC(=O)C1(N2CCCCC2)CCN(CCCC(=O)c2ccc(F)cc2)CC1`, “inactive”.

With `CC1(N)CCC(C(C)(C)N)CC1` (stereo not given), the Potency entry was “inactive”. The same measure, in the same setting: under `Cc1oc(=O)oc1CN1CCN(c2cc3c(cc2F)c(=O)c(C(=O)O)c2n3C(C)S2)CC1` (stereo not given) stands “inactive”. As for `C=CCCCCCCCCCCC`, the activity change was -0.54% [at 6.97 µM, active compounds read high]. As to `Nc1cc(S(=O)(=O)O)ccc1S(=O)(=O)O`, the Potency entry is “inactive”. The same measure, in the same setting: under `O=C1c2ccccc2-c2ccccc21` stands “inactive”; under `Cc1cccc(NC(=S)N(C)C)c1`, “inactive”. Still for that read-out and setting: under `CCCCOC(=O)C(C)OC(=O)CCC` (stereo not given) stands “inactive”. Still for that read-out and setting: under `C1CCN2C[C@@H]3C[C@@H](CN4CCCC[C@@H]34)[C@H]2C1` stands “inactive”. For `Cc1cccc(C(=O)O)c1[N+](=O)[O-]`, the Potency entry was “inactive”. `CC(=O)N(CC(O)CO)c1c(I)c(C(=O)NCC(O)CO)c(I)c(C(=O)NCC(O)CO)c1I` (stereo not given): the Potency entry was “inactive”. For the molecule `O=C(Oc1ccccc1C(=O)O)c1ccccc1O`, the Potency entry is “inactive”. Still for that read-out and setting: to `CCC(=O)OCCC(C)CCC=C(C)C` (stereo not given) belongs “inactive”; to `c1ccc(CNc2ncnc3nc[nH]c23)cc1`, “inactive”; to `CC1CCC(C(C)(C)S)C(=O)C1` (stereo not given), “inactive”.

In the case of `CN=C(NC#N)NCCSCc1csc(N=C(N)N)n1`, the Potency entry was “inactive”. On the same count and under the same terms, to `COC(OC)C(C)c1ccccc1` (stereo not given) belongs “inactive”; to `Nc1ccc(C(=O)OCC(O)CO)cc1` (stereo not given), “inactive”; to `CCCCOC(=O)C(=O)OCCCC`, “inactive”.

Take `Nc1cc(C(=O)O)ccc1Cl`: the Potency result is “inactive”. The same measure, in the same setting: under `CCCCOC(=O)[C@@H](C)Oc1ccc(Oc2ccc(C(F)(F)F)cn2)cc1` stands “inactive”; under `CCN(Cc1cccc(S(=O)(=O)O)c1)c1ccccc1`, “inactive”. The same measure, in the same setting: to `Nc1ccc(S(=O)(=O)NC(=O)c2ccccc2)cc1` belongs “inactive”. As for `CCCCCCCCCCCCCCCCI`, the activity change was -5.96% [at 15.8 µM, active compounds read high].
